Source: PubChem
MCF10A rereplic = induces DNA re-replication in MCF 10a normal breast cells | MCF 10A DNA re-replication, Hoechst nuclear intensity, 48 h | Potency, µM (titrated, usually from 46.1 µM), without a hit: top-dose activity, positive = re-replication, usual class: activators | actives 2.9% (n = 350,000) | AID 624296; also: % of control where 0% means no effect; nearly all actives have a fitted effect of over 50% in size
HT1080-NT tox = kills 2HG-producing HT-1080-NT fibrosarcoma cells. HT-1080-NT fibrosarcoma viability, CellTiter-Glo ATP luminescence, 48 h. AID 686970. Potency, µM (top dose mostly 46.1 µM), inactives show at the highest dose activity, negative = less viability, most hits filed as cytotoxic. actives 1.6% (n = 360,000);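 also: NT is the 2HG producing partner of a matched IDH1 knockdown line; 0% = DMSO-treated cells and -100% = media-only wells without cells; nearly all actives have a fitted effect of over 55% in size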
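Viability by CellTiter-Glo luminescence after 48 h compound exposure at 37C of HT-1080-NT cells (750/well, RPMI, 5% FBS). % activity scaled between DMSO wells and medium-only wells, then curve-fitted and categorized by curve class.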
SW480 rerep = DNA re-replication induction in SW480 cells | SW480 DNA re-replication, Hoechst DNA content imaging, 48 h | AID 624297 | actives 1.8% (n = 340,000) | Potency, µM (series often up to 46.1 µM), inactives show at the top dose re-replication activation, most hits filed as activators; also: % of control where 0% means no effect; nearly all actives have a fitted effect of over 55% in size
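Compounds, transferred as 23 nL by pin tool, were incubated with cells for 48 hr; DNA content per nucleus was then quantified by Hoechst staining and fluorescence plate imaging.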
KB-V1 MDR tox = kills drug-selected multidrug resistant KB-V1 cells. KB-V1 MDR cells viability, CellTiter-Glo, 72 h. Potency, µM (series often up to 46.1 µM), actives largely listed as cytotoxic. actives 3.4% (n = 400,000). AID 1347076; also: % is scaled to controls: 0 for no effect and ±100 for the full control effect; nearly all actives have a fitted effect of over 60% in size
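Following 72 h at 37 degrees C with compound, KB-V1 cell viability was read by CellTiter-Glo luminescence, medium being phenol-red-free DMEM plus 10% FBS; concentration-response parameters came from normalized, curve-fitted qHTS data.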
KB-3-1 cytotox = KB-3-1 parental cell cytotoxicity. KB-3-1 viability, CellTiter-Glo ATP luminescence, 72 h. Potency, µM (doses to about 46.1 µM), usual class: cytotoxic. actives 1.4% (n = 400,000). AID 1347075; also: % is scaled to controls: 0 for no effect and ±100 for the full control effect; nearly all actives have a fitted effect of over 60% in size
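Viability of parental KB-3-1 cells, measured by CellTiter-Glo luminescence, followed a 72 h incubation at 37 °C with pinned compounds in phenol-red-free DMEM containing 10% FBS.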
HT1080 IDH1KD tx = kills HT-1080 cells with IDH1 knockdown. HT-1080 IDH1 knockdown viability, ATP luminescence, 48 h. Potency, µM (doses to about 46.1 µM), without a hit: at the highest dose activity, negative = toxicity, hits mostly cytotoxic. actives 2% (n = 360,000);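 also: 0% = DMSO wells and -100% = cell-free medium wells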
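Assay cells: HT-1080 with IDH1 knockdown, 750 per well, RPMI/5% FBS. Exposure: 48 h at 37 °C following 2 h pre-incubation. Read: CellTiter-Glo luminescence; fitted concentration-response, curve class assigned.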
* = called active by the depositor; i = inactive; ? = inconclusive; . = no result given. Only some compounds are listed: those with a hit (about 7.9% of all), similar ones and a draw of the others. Calls follow the shape of the dose curve; as a rule, active = well fitted curve in the direction sought with a large enough effect; inconclusive = small, poorly fitted or top-dose-only effect, or another doubt; inactive = no such curve, though single readings can be large; an effect the other way counts as inactive or inconclusive. Potency is read from the fitted curve at half-maximal effect.

SMILES	MCF10A rereplic	HT1080-NT tox	SW480 rerep	KB-V1 MDR tox	KB-3-1 cytotox	HT1080 IDH1KD tx
COC(=O)CNC(=O)c1cn(CC(C)C)c(=O)c2cc(OC)c(OC)cc12	4%	0%	-11%	i	i	5%
COc1ccc(CC(N)c2csc(NC(=O)c3cc(C(C)(C)C)oc3C)n2)cc1 (centres undefined)	.	21µM*	.	i	?	21µM*
O=C(OCc1cccc(Cl)c1)c1cc(S(=O)(=O)N2CCCCC2)ccc1N1CCOCC1	?	-14%	2%	?	?	-21%
COc1ccc(NC(=O)c2ccc(F)cc2)cc1S(=O)(=O)Nc1cc(C)ccc1Br	15µM*	?	?	4.6µM*	?	?
COc1cccc(/C=N/NC(=O)CNC(=O)COc2cccc(C)c2)c1O	?	?	?	?	?	23µM*
O=C(N/N=C/c1ccc(O)cc1O)/C(=C/c1ccccc1)CCO	18µM*	?	?	?	i	?
Cc1csc(/C(=N\O)c2csc(C)n2)n1	-2%	?	-2%	i	i	16µM*
CS(=O)(=O)c1ccc(-c2csc(C(O)c3cccc(Cl)c3)n2)cc1 (centres undefined)	.	-1%	.	i	i	-11%
Cc1nc(N2CCC(C)CC2)c2c(C)c(C(=O)Nc3ccccc3C(F)(F)F)sc2n1	9.2µM*	0%	1%	i	i	-12%
COc1ccc(-c2nn(-c3ccccc3)cc2/C=C(\C#N)S(=O)(=O)c2ccccc2)cc1OC	0%	-2%	-3%	i	i	2%
CSc1ccc(S(=O)(=O)NCC(=O)OCCOc2ccccc2)cc1[N+](=O)[O-]	?	2%	4%	i	i	5%
CCOC(=O)C1CCCN(C(=O)c2ccc3nc(-c4cccc(OC)c4)oc3c2)C1 (centres undefined)	?	?	16µM*	i	5.8µM*	6.5µM*
CC(C)(C)c1ccc(N2C(=O)CSC2c2cccnc2)cc1 (centres undefined)	2.3µM*	1%	10%	i	i	-1%
CC1=NN(c2ccc(C)c(C)c2)C(=O)/C1=C\C=C\c1ccc([N+](=O)[O-])o1	0%	?	-16%	i	?	16µM*
N#Cc1ccccc1OC1=NS(=O)(=O)c2ccccc21	.	.	.	i	i	.
COc1ccc(S(=O)(=O)NCc2cccnc2)cc1	?	-5%	10%	i	i	1%
COc1ccc(C(=O)NC2CC(=O)N(c3ccc4c(c3)OCCO4)C2)cc1 (centres undefined)	.	.	.	i	i	.
Cc1ccc(NCc2ccc(O)c3ncccc23)cc1	5%	1%	?	i	i	-25%
COc1ccc(NC(=O)c2csnn2)cc1	.	.	.	i	i	.
Cc1nc2ncnn2c(Nc2ccc3c(c2)OCO3)c1Cc1ccccc1	21%	5%	17%	16µM*	?	-23%
CC(C)C(=O)c1cn(CC(=O)NCc2ccco2)c2ccccc12	-2%	6%	?	i	i	13%
O=C1C=C(Nc2ccccc2)C(=O)c2ccccc21	4%	15µM*	?	?	?	?
Cc1cc(N2CCN(c3cccc(C(F)(F)F)c3)CC2)n2ncnc2n1	-3%	3%	-3%	i	?	8%
C=CCn1c(-c2cccn(Cc3ccc(Cl)cc3Cl)c2=O)n[nH]c1=S	0%	?	20%	15µM*	?	?
N#CC1=C(N)S[C@H](C(=O)C23CC4CC(CC(C4)C2)C3)[C@H]1c1ccncc1	?	23µM*	?	i	i	?
CSc1cccc(-n2cc(-c3ccc4c(c3)OCO4)[nH]c2=O)c1	21µM*	?	21µM*	7.3µM*	4.1µM*	?
N#Cc1ccc(Oc2cccc3cccnc23)c([N+](=O)[O-])c1	?	2%	12%	21µM*	i	0%
COc1ccc2cc(C(C)=O)c(=O)oc2c1	1%	5%	0%	i	i	-1%
